Assay outcomes as filed in PubChem BioAssay.
In the library only some 1.8% were active in any assay of this set; here they are far more common.
VDR inh: blocks the human vitamin D receptor. actives 0.93% (n = 400,000). VDR-SRC2-3 peptide fluorescence polarization, 2 h. AID 504847. Potency, µM, without a hit: max response, negative = inhibition, most hits filed as inhibitors. P11473; note: % is set by controls: 0 for no effect and ±100 for the full control effect
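Reagent solutions, kept cold and dark, are dispensed first; compounds are then pinned in at 23 nl, plates briefly spun, and incubated 2 h at ambient temperature. Inhibition of VDR–SRC2-3 peptide binding is read by fluorescence polarization.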
TrxR1 inh: rat TrxR1 inhibition; O89049; recombinant rTrxR1, NADPH fluorescence consumption, selenite substrate; Potency, µM (titrated, usually from 114 µM), without a hit: at the highest dose activity change, negative = inhibition, most hits filed as inhibitors; actives 1% (n = 390,000); note: % is set by controls: 0 for no effect and ±100 for the full control effect; nearly all actives have a fitted effect of over 65% in size
Target sequence (O89049 whole entry, looked up): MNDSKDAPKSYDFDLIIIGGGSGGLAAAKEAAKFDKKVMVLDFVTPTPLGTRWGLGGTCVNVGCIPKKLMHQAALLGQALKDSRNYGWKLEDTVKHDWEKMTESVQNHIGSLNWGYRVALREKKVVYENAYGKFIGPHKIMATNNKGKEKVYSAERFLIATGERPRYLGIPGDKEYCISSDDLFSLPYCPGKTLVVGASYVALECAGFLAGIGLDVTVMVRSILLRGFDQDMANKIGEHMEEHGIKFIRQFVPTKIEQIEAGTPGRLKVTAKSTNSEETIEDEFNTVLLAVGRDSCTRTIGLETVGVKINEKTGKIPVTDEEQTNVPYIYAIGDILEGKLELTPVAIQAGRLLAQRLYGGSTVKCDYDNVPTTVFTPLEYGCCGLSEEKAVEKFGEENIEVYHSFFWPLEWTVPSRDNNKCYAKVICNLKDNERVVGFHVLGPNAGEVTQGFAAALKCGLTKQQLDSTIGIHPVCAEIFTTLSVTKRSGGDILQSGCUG
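Rat TrxR1 (90 nM in the dispensed reagent) was pre-reduced with 400 uM NADPH for 5 min at room temperature, then incubated with compound for 15 min. After 400 uM selenite was added, NADPH fluorescence (Ex 340/Em 450 nm) was followed for 8 min.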
Vif-A3G inh: blocks the Vif interaction with human APOBEC3G. Potency, µM (highest dose often 46.1 µM), for inactives: top-dose activity, negative = active, actives largely listed as inhibitors. HeLa A3G-eYFP + Vif (tagged APOBEC3G with the HIV-1 protein that degrades it), YFP fluorescence, overnight. actives 0.076% (n = 410,000). Q9HC16; note: % is set by controls: 0 for no effect and ±100 for the full control effect; nearly all actives have a fitted effect of over 60% in size
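Read-out is eYFP fluorescence (Ex 488/Em 500-530) from Vif-expressing HeLa A3G-eYFP cells; more signal means A3G escaped Vif-mediated degradation. Cells plated overnight, compound pinned in, incubated overnight at 37 deg C.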
TrxR1 substrate: rat thioredoxin reductase 1 substrate activity; purified TrxR1 substrate turnover, NADPH consumption readout; actives 0.01% (n = 390,000); O89049; Potency, µM (highest dose often 114 µM), inactives show at the highest dose activity change, negative = substrate turnover; AID 588456; note: % is set by controls: 0 for no effect and ±100 for the full control effect; nearly all actives have a fitted effect of over 50% in size
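Rat TrxR1, dispensed at 90 nM, was prereduced with 400 uM NADPH (final) for 5 min at ~22 deg C, then incubated with compound 15 min before 400 uM selenite. A first-read NADPH fluorescence drop versus no-compound background flagged substrates.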
Vif-A3F inh: inhibitors of Vif-A3F interaction; HeLa A3F-eYFP + Vif (tagged APOBEC3F with the HIV-1 protein that degrades it), YFP fluorescence increase; actives 0.2% (n = 390,000); Potency, µM (top dose mostly 46.1 µM), for the others: at the highest dose activity, negative = active; note: % of control where 0% means no effect; nearly all actives have a fitted effect of over 65% in size
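HeLa cells stably expressing Vif plus C-terminally eYFP-tagged A3F were seeded, incubated overnight at 37 deg C, dosed with compound, incubated overnight again at 37 deg C. Yellow fluorescence (Ex 488/Em 500-530) reported blocked Vif-mediated A3F-eYFP degradation.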
Numbers without * were called inactive; ? = inconclusive; · = not tested or not shown; [ ] = remark or other dose. Calls come from the whole dose curve; as a rule, active = well fitted curve in the direction sought with a large enough effect; inconclusive = small, poorly fitted or top-dose-only effect, or another doubt; inactive = no such curve, though single readings can be large; an effect the other way counts as inactive or inconclusive. Potency is the fitted concentration of half-maximal effect.

SMILES	VDR inh	TrxR1 inh	Vif-A3G inh	TrxR1 substrate	Vif-A3F inh
CN(C)S(=O)(=O)c1cccc(NC(=O)COC(=O)/C=C/c2ccc(Br)o2)c1	2%	?	-1%	3%	0%
Cc1ccc(/C=C2/C(=O)ON=C2c2ccccc2)o1	23%	4µM*	-11%	-6%	-4%
CN(Cc1ccco1)C(=O)CCc1nc2sc3c(c2c(=O)[nH]1)CCCC3	?	18µM*	-8%	-3%	-19%
O=C1NC(=Nc2ccccc2)S/C1=C\C=C\c1ccco1	?	79µM*	?	-11%	-9%
O=S(=O)(Nc1cc(Br)cc2cccnc12)c1ccccc1	4%	13%[0.457 µM]	?	8%[0.457 µM]	·
CN(C)c1ccc(C=O)c(F)c1	·	-15%	2%	-18%	·
CCOC(=O)N1CCN(Cc2ccc(O)c3ncccc23)CC1	?	13µM*	-11%	-1%[57.1 µM]	10%
Cc1cc(SC#N)cc(C)c1NC(=O)CCl	?	50µM*	-22%	-7%	-1%
Cc1sc2ncnc(SCC(=O)N3c4ccccc4Sc4ccc(Cl)cc43)c2c1C	8%	12%	0%	10%	5%
COc1cc(C2c3c(n[nH]c3C)C(=O)N2c2ccc(Br)cc2)ccc1O (centres undefined)	-15%	7.9µM*	-10%	4%	·
CC[C@@]1(c2ccccc2C)C(=O)N(C(=O)OC)N1C(=O)OC	?	5.6µM*	-3%	6%	-2%
C[C@H](NC(=O)CNC(=O)[C@@H](NC(=O)[C@H](Cc1ccccc1)NC(=O)CNC(=O)CNC(=O)[C@@H](N)Cc1ccccc1)[C@@H](C)O)C(=O)N[C@@H](CCCN=C(N)N)C(=O)N[C@@H](CCCCN)C(=O)N[C@@H](CO)C(=O)N[C@@H](C)C(=O)N[C@@H](CCCN=C(N)N)C(=O)N[C@@H](CCCCN)C(N)=O	-4%	·	·	·	·
COc1cc(/C=C2\N=C(c3c(-c4ccccc4)noc3C)OC2=O)ccc1OC(C)=O	-30%	7%	-3%	5%	-2%
O=Cc1ccc(B(O)O)cc1	-16%	6%	0%	4%	·
CCOC(=O)c1cc(OCc2csc(-c3ccccc3)n2)cc(C(=O)OCC)c1	·	13%	-2%	1%	·
O=C(Cc1ccccc1)NC1(O)C(=O)c2ccccc2C1=O	35µM*	17%[57.1 µM]	0%	4%[57.1 µM]	1%
NCC1OC(OC2C(N)CC(N)[C@@H](O)[C@@H]2OC2O[C@H](CO)[C@@H](O[C@@H]3OC(CN)C(O)C(O)C3N)C2O)C(N)C(O)C1O (some centres undefined)	0%	·	·	·	·
Cc1ccc(C2C(C(=O)c3cc4ccccc4o3)=C(O)C(=O)N2CCN2CCOCC2)o1 (centres undefined)	1%	22µM*	0%	-9%	·
O=C(/C=C/c1ccco1)Nc1nc(-c2ccccc2)cs1	-11%	-11%	0%	-9%	4%
Cc1[nH]n(-c2ccccc2)c(=O)c1C(c1ccccc1C(=O)O)c1c(C)[nH]n(-c2ccccc2)c1=O	-3%	-21%	-1%	-6%	3%
Cc1ccc(-n2ncc(Br)c(Br)c2=O)cc1	-12%	10µM*	?	3%	-3%
NNC(=O)c1[nH]c2ccc(Br)cc2c1-c1ccccc1	?	4%[57.1 µM]	?	3%[57.1 µM]	-3%
Cc1cc(OC(C)C(=O)NC(Cc2c[nH]c3ccc(O)cc23)C(=O)O)c2c(C)c(C)c(=O)oc2c1 (centres undefined)	-14%	11µM*	-1%	25%	7%
COC(=O)c1ccc([C@H]2Nc3ccc(S(=O)(=O)Nc4cccc(C)c4)cc3[C@H]3C=CC[C@H]32)cc1	-12%	?	8%	4%	?
CCOC(=O)CSc1cc(C)c(C#N)c2nc3ccccc3n12	-22%	1.1µM*	0%	9%[57.1 µM]	8%
SMILES	VDR inh	TrxR1 inh	Vif-A3G inh	TrxR1 substrate	Vif-A3F inh
COC(C/C=C\C(=O)[C@H](C)OCc1ccccc1)OC	-22%	45µM*	-5%	-3%	-19%
O=C1Nc2cc(S(=O)(=O)N3CCCC3)ccc2N2CCCC12 (centres undefined)	3%	50µM*	-10%	-3%	-11%
O=C(NN=Cc1c(O)ccc2ccccc12)c1ccc2c(c1)OCO2	-9%	14%	?	-2%	7.9µM*
N#Cc1ccc(N=c2ssnc2Cl)cc1	14µM*	?	3%	-4%	-20%
COC(=O)c1[nH]c(C)c(/C(O)=C2\C(=O)C(=O)N(CCCN3CCOCC3)C2c2ccccn2)c1C (centres undefined)	8%	25µM*	4%	-7%	0%
N#CC(C(=O)Nc1ccccc1)=C1Nc2ccccc2N1	1%	3%	-5%	-7%	6%
Brc1ccc(C2Nc3cccc4cccc(c34)N2)s1	-26%	5µM*	0%	-4%	10%
O=C(NC1CCCC1)C(c1ccc(F)cc1)N(Cc1ccc(F)cc1)C(=O)CCl (centres undefined)	-18%	40µM*	0%	-1%	-6%
O=C1CCC(=O)N1CO	9%	·	·	·	·
COc1ccc(C2=CC3=C(Br)C(=O)C(C)(OC(=O)c4cccs4)C(=O)C3=CO2)cc1 (centres undefined)	-28%	50µM*	0%	-13%	1%
CCN1CCN(C(=S)c2ccc([N+](=O)[O-])cc2)CC1	71µM*	-10%	1%	-7%	-10%
CCC/C(O)=C1\C(=O)CC(C)(C)CC1=Nc1ccccc1O	79µM*	15%[57.1 µM]	-3%	8%[57.1 µM]	3%
O=C(Nc1ncc(Cc2ccccc2)s1)C1CCN(C(=O)c2ccco2)CC1	-19%	-16%	-2%	1%	·
O=C(Nc1nccs1)C(Br)C(Br)c1ccccc1 (centres undefined)	28µM*	-14%	?	5%	6%
Oc1ccc2c(c1)oc1cc(O)ccc12	-1%	19%	-13%	20%	-9%
CN(C)c1cccc(-c2nnc(SCC(=O)NCc3ccco3)n2C)c1	·	-21%	-16%	2%	·
O=C1NC2c3c(I)sc(I)c3C(=O)C2O1 (centres undefined)	-20%	2.5µM*	-11%	-2%	-10%
